{"source": "paper PMC13423814", "key": {"Peroxiredoxin-1": {"biological_target": "Peroxiredoxin-1 (UniProt Q06830)", "sequence (Q06830 whole entry)": "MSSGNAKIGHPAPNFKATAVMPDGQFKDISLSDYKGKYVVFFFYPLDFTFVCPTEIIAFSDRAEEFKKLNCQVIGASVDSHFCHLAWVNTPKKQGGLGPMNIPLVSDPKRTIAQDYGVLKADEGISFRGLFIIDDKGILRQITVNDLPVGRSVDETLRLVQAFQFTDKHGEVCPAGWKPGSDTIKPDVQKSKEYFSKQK"}, "[1]": {"biological_target": "DNA replication licensing factor MCM2 (UniProt P49736)", "sequence (P49736 whole entry)": "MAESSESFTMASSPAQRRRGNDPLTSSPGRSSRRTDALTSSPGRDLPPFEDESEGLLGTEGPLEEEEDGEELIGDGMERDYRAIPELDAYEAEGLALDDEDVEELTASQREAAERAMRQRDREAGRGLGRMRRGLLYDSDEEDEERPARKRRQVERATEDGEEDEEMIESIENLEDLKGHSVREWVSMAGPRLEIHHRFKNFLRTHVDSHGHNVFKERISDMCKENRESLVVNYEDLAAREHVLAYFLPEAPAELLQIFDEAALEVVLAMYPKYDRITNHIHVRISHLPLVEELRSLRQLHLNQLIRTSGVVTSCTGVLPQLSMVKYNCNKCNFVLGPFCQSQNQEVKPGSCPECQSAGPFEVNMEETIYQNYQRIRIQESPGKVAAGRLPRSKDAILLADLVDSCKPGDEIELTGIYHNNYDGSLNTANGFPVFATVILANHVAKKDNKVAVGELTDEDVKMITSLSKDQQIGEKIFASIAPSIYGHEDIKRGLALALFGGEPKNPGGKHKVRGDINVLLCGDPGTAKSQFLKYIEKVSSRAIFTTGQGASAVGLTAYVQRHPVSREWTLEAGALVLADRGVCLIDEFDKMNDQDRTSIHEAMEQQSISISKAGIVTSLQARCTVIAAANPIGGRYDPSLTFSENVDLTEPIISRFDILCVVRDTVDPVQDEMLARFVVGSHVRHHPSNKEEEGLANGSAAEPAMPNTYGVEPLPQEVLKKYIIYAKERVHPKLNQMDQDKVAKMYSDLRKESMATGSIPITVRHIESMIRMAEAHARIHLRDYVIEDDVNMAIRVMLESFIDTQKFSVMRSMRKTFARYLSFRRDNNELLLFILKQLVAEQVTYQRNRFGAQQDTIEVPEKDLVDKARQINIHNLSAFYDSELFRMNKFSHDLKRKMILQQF"}, "Histone H4": {"biological_target": "Histone H4 (UniProt P62805)"}, "[2]": {"biological_target": "Serine/arginine-rich splicing factor 1 (UniProt Q07955)", "sequence (Q07955 whole entry)": "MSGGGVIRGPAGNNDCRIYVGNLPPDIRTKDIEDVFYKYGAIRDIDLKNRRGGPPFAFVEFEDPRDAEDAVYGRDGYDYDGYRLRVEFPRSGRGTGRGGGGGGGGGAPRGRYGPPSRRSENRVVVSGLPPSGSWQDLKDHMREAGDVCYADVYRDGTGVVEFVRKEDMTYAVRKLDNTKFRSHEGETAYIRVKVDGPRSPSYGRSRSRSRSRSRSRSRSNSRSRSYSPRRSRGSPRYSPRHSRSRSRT"}}, "data": [{"substance": "Putative keratin-87 protein, A6NCN2", "values": [{"measurement": "listed as a hit", "setting": "Peroxiredoxin-1", "result": "yes"}]}, {"substance": "DNA replication licensing factor MCM3, P25205", "values": [{"measurement": "listed as a hit", "setting": "[1]", "result": "yes"}]}, {"substance": "Prelamin-A/C, P02545", "values": [{"measurement": "listed as a hit", "setting": "Histone H4", "result": "yes"}]}, {"substance": "RNA-binding motif protein, X chromosome, P38159", "values": [{"measurement": "listed as a hit", "setting": "[2]", "result": "yes"}]}]}
